D2 antagonist: antagonists of human D2 dopamine receptor; 340,000 tested, 2% active; P14416; inhibition, % at 10 µM; HEK293 TREx D2 cells, calcium flux, dopamine EC80; in the data active = inhibition above about 30%; inactive = below that, where a call was filed; note: 0% is about no effect
Target sequence (P14416 whole entry, looked up): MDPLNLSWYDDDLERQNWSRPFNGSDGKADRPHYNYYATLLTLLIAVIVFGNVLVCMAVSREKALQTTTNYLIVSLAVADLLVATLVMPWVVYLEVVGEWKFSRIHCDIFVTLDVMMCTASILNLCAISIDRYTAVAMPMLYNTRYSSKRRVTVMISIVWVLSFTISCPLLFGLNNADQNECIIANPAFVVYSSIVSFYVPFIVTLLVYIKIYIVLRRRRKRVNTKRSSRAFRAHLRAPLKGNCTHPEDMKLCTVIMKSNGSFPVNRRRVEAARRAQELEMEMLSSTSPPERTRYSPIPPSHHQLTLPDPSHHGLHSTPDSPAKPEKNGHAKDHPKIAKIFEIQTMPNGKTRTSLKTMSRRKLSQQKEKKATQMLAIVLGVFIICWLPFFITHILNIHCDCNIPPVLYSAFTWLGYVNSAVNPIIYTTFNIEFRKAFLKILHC
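Inhibition of EC80 dopamine-driven calcium flux, recorded kinetically, defines activity here; cells are a tetracycline-induced HEK293 T-REx line expressing force-coupled D2.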
D2 ag-1: D2 dopamine receptor (human) agonism | P14416 | HEK293 T-REx D2 cells, calcium flux agonist mode | activation, % at 2 µM | 340,000 tested, 0.53% active | AID 485358;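 active = activation over 3 SD above normal in the single-dose calcium agonist read, cut at about 30% in these data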; note: 0% is about no effect
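HEK293 Trex D2 cells, tetracycline-induced, o/n 30 C 5% CO2; no-wash Ca dye, RT 30–90 min; 10-cycle baseline, 23 nl cpd added, kinetic Ca read 180 s; agonist hits = positive Ca response.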
D2 ag-2: activates the human D2 dopamine receptor; P14416; DiscoveRx PathHunter D2 beta-arrestin, luminescence, 90 min; 100% = 57 uM dopamine signal; activation, % (no concentration beside the values); 360,000 tested, 0.084% active; AID 624465; in the data active = activation above about 40%
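DiscoveRx PathHunter D2 beta-arrestin cells (2,100/well) attached overnight, then compound-stimulated 90 min at 37 C in HBSS/10 mM HEPES/0.1% Tween-20 buffer; beta-galactosidase complementation read by luminescence after 1 h at ambient temperature. Dopamine 57 uM final (EC100) as control.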
D2 PAM-1: potentiates the human D2 dopamine receptor allosterically | AID 624464 | P14416 | 360,000 tested, 0.23% active | DiscoveRx D2 beta-arrestin cells, luminescence, 90 min; 100% = 57 uM dopamine signal | potentiation, % (test concentration not listed); in the data active = potentiation above about 50%
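D2 cells co-treated with compound plus 50 nM dopamine (EC20) for 90 min at 37 deg C to detect potentiation. Beta-arrestin recruitment was read as enzyme-fragment luminescence after 1 h at ambient temperature. Full response was set by 57 uM dopamine.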
D2 PAM-2: positive allosteric modulators of human D2 dopamine receptor; P14416; HEK293 T-REx D2, calcium flux, EC20 dopamine potentiation; potentiation, % at 10 µM; 340,000 tested, 0.34% active; AID 485347;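 active = potentiation over 3 SD above the plate norm, cut at about 30% in these data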; note: 0% is about no effect
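Cells plated with tetracycline inducer and held overnight at 30 C; calcium dye loaded 30–90 min at room temperature; baseline taken, compound added and read 180 s; EC20 dopamine then added and read 180 s.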
* marks the source's active call; other numbers are inactive results; ? = inconclusive; · = no result given. In the library only some 2.4% were active in any assay of this set; here they are far more common.

SMILES	D2 antagonist	D2 ag-1	D2 ag-2	D2 PAM-1	D2 PAM-2
Cc1nnc(NC(=O)C2CCN(S(=O)(=O)c3cc([N+](=O)[O-])ccc3Cl)CC2)o1	14.2	-0.6	?	2.3	-4.9
COc1ccc(OC)c(NC(=O)c2ccc(CN3CCc4ccccc4C3)cc2)c1	40.9*	0.1	-3.0	-26.9	-20.4
Cc1ccc(NC(=O)C2CCCN(c3ncnc4c3nc3n4CCCCC3)C2)c(Br)c1 (centres undefined)	·	-0.3	·	·	-7.7
Cc1ccc(CN2CCN(/N=C/c3cccs3)CC2)cc1	33.8*	-0.7	-1.2	-29.6	-24.6
CC1CCN(CCOc2ccc(Cl)c(Cl)c2)CC1	83.6*	6.3	-3.8	-13.6	-25.9
CCN(CC)CCNC(=S)Nc1ccc2nc3n(c(=O)c2c1)CCCCC3	-13.4	1.3	-2.7	-4.2	-5.4
CSCCC(NC(=O)c1ccco1)C(=O)N1CCN(C(c2ccccc2)c2ccccc2)CC1 (centres undefined)	34.4*	-0.6	-1.3	-7.6	10.9
Cc1ccc(CSc2nc3cccnc3n2Cc2nc(-c3ccccc3F)oc2C)cc1	·	-0.6	·	·	·
COc1ccc(CCNCCC(c2ccccc2)c2ccccc2)cc1OC	·	·	-5.2	-46.0	·
CCOc1ccccc1/C=N/NC(=O)C[n+]1ccccc1	33.2*	-0.6	-4.9	-19.1	-16.5
CCN(C1CCCCC1)S(=O)(=O)c1ccc(S(=O)(=O)NCCc2ccncc2)cc1	32.2*	-1.8	0.3	-6.2	0.5
CCOC(=O)c1cc(C)[nH]c1C	-8.5	0.1	-19.6	-9.8	8.6
CN(C)/C=N/c1cc(=O)[nH]c(=O)n1Cc1ccccc1	40.1*	0.2	-1.6	-23.9	5.5
CCCn1nnnc1NCc1ccc(SC)cc1	36.9*	-1.4	-1.0	-1.0	5.6
COc1ccc(OC)c(NC(=O)Cn2cnc3sc(C)c(S(=O)(=O)N4CCN(c5ccccc5OC)CC4)c3c2=O)c1	·	0.0	·	·	-5.3
Clc1ccc(/C=N/Nc2nnc(-c3ncc[nH]3)c3ccccc23)cc1	70.4*	0.0	-3.5	-17.2	-18.1
CC(=O)N1C(C)(C)CC(=NOC(=O)c2ccc(C)cc2)CC1(C)C	-19.6	-0.4	?	67.3*	-1.9
O=C(CCn1c(=O)c2ccccc2n(CC(=O)Nc2ccc(F)cc2)c1=O)NCCc1ccccc1	·	0.4	·	·	1.8
N#Cc1cccc(NC(=O)Nc2cccs2)c1	1.0	0.5	2.9	-22.5	-1.1
CCOc1ccc(S(=O)(=O)NC2=NCCCCC2)cc1	-7.4	-0.3	-1.9	0.8	71.3*
Cc1ccc(-c2nc3cc(C(C)C)ccc3o2)cc1NC(=O)c1cc([N+](=O)[O-])ccc1N1CCOCC1	·	-0.6	·	·	-1.5
CCN1CCN(P2(=O)C=C(c3ccccc3)OC(c3ccccc3)=C2)CC1	84.1*	0.2	2.2	-26.1	-30.1
CCc1cccc(C)c1NC(=O)CN1C(=O)c2ccccc2Sc2ncccc21	·	-0.6	·	·	-6.2
COc1ccccc1/C=C/CN1CCCC(CCC(=O)NCc2ccc(F)c(F)c2)C1 (centres undefined)	33.0*	-0.5	1.1	-11.4	-20.2
CCS(=O)(=O)N1CCN(c2ccccc2F)CC1	-2.0	0.6	-2.7	-5.9	2.5
SMILES	D2 antagonist	D2 ag-1	D2 ag-2	D2 PAM-1	D2 PAM-2
COc1ccc(CNC(=O)CN(C(=O)c2snc(C(N)=O)c2N)c2ccc(F)cc2)cc1	-19.4	0.1	-1.7	-4.9	15.2
CN(C1CCCCC1)S(=O)(=O)c1cccc2nsnc12	31.6*	-1.2	-3.9	-4.5	-6.0
COc1ccc(NC(=O)c2c(NCc3cccs3)sc3c2CCCCC3)cc1	·	-0.3	·	·	16.0
O=c1cc(-c2c(F)c(F)c(F)c(F)c2F)oc2ccccc12	-8.7	0.3	-2.8	-18.2	18.0
COC(=O)[C@]1(CC(C)C)N[C@H](c2ccc(SC3CCCCC3)c(OC)c2)[C@@H]2C(=O)N(C)C(=O)[C@@H]21	0.2	-0.2	-0.6	-7.8	32.3*
CCOC(=O)C1CCCN(C(=O)CCS(=O)(=O)c2cc3c(cc2Cl)NC(=O)CO3)C1 (centres undefined)	·	1.3	·	·	·
O=C(CCS(=O)(=O)c1cc2c(cc1Cl)NC(=O)CO2)NCCc1ccccc1	-2.8	0.8	-7.0	-0.2	-2.7
Cc1ccccc1-c1cc(C(=O)NCc2ccc3c(c2)OCO3)n(CC2CC(c3cccnc3)=NO2)n1 (centres undefined)	82.9*	-1.9	1.5	-17.7	6.0
CC(=O)Nc1sc(N/N=C\c2ccco2)nc1-c1cccs1	9.2	0.6	?	78.2*	-9.8

High-throughput results: PubChem, National Center for Advancing Translational Sciences (NCATS)
